ClpP mod = qHTS Assay for Activators of ClpP; 340,000 compounds, 1.9% hits; ATP-dependent Clp protease proteolytic subunit (Bacillus subtilis (strain 168)), P80244; AID 651965, 2013; purified B. subtilis ClpP, FRET peptide cleavage, 20 min; Potency, µM (top dose mostly 57.5 µM), for inactives: at the highest dose activity change, negative = active; active = well fitted falling curve with a large enough effect; inconclusive = small, poorly fitted or top-dose-only effect; inactive = no such curve, though single readings can be large or run the other way; also: potency is read from the fitted curve at half-maximal effect; the source files actives as falling curves though it sought activators and does not explain the sign; nearly all actives have a fitted effect of over 65% in size
Target sequence (P80244 whole entry, looked up): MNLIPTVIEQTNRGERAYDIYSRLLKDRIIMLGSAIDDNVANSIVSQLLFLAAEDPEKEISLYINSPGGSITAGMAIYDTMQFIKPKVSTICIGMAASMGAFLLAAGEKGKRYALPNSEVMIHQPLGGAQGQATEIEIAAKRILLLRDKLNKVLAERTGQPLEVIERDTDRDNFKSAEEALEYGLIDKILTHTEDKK
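FRET quenching reversal measured ClpP activation: 10 microg/mL B. subtilis ClpP at pH 8 with the FRET-FV decapeptide, read at 430 nm after 320 nm excitation. The 20-min minus 0-min signal was scaled between DMSO/no-enzyme wells and ADEP (5.8 microM final).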
p53 reactivation = restores transcriptional activity of mutant p53. 320,000 compounds, 0.063% hits. Potency, µM (highest dose often 92.2 µM), for the others: at the top dose activity change, positive = activation, actives largely listed as activators. H1299 p53-A138V BP100-luciferase reporter, luminescence, 24 h; also: potency is read from the fitted curve at half-maximal effect; % of control where 0% means no effect; nearly all actives have a fitted effect of over 45% in size
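H1299 (p53-null), stable ts p53-A138V + BP100-Luc; 1000 cells/well, Opti-MEM/10% FBS; cpd 4 pt, 1:5; 24 h, 37 deg C, 5% CO2; detection reagent 10 min RT; luminescence.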
Menin-MLL FL inh = displaces fluorescein MLL peptide from human menin | Fluorescence polarization, fluorescein-MLL peptide displacement from menin | FP activity change, % at 61.4 µM | 290,000 tested, under 10 active; active = well fitted curve in the direction sought with a large enough effect in the polarisation, not every such curve was filed as active; inconclusive = small, poorly fitted or top-dose-only effect, or effect the other way, or a change in a side signal; inactive = no such curve, though single readings can be large or run the other way; the % refers to the polarisation; also: % of control where 0% means no effect
CXXC DNA block = blocks binding of human MLL CXXC domain to DNA; Q03164; MLL-CXXC / FITC-HOXA9 DNA fluorescence polarization; AID 2662; Potency, µM (highest dose often 115 µM), for inactives: at the highest dose activity change, negative = inhibition, hits mostly inhibitors; 290,000 compounds, 0.037% hits; active = well fitted inhibition curve with a large enough effect in the polarisation, with a control signal flat, not every such curve was filed as active; inconclusive = small, poorly fitted or top-dose-only effect, or effect the other way, or a change in a side signal; inactive = no such curve, though single readings can be large or run the other way; the % refers to the polarisation; also: potency is read from the fitted curve at half-maximal effect
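Purified MLL-CXXC (added from a 7 uM solution) was preincubated 5 min at ambient with pinned compounds in 50 mM Tris-HCl pH 7.5, 50 mM NaCl, 1 mM DTT, 0.05% BSA. Fluorescein-labeled HOX-A9 DNA (50 nM solution) followed, 30 min, then polarization read.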
Menin-MLL TR inh = displaces Texas Red mutant MLL peptide from human menin; Menin + Texas Red MLL mutant peptide, fluorescence polarization; Potency, µM (series often up to 61.6 µM), for inactives: at the top dose FP activity change, negative = inhibition, hits mostly inhibitors; 270,000 compounds, 0.23% hits; AID 1768; active = well fitted inhibition curve with a large enough effect in the polarisation, with a control signal flat, not every such curve was filed as active; inconclusive = small, poorly fitted or top-dose-only effect, or effect the other way, or a change in a side signal; inactive = no such curve, though single readings can be large or run the other way; the % refers to the polarisation; also: potency is read from the fitted curve at half-maximal effect; % of control where 0% means no effect
MLL CXXC FP-Fl = inhibitors of human MLL CXXC domain-DNA interaction; shares compounds with CXXC DNA block; MLL CXXC-DNA binding, fluorescein FP; Potency, µM (highest dose often 345 µM), without a hit: at the top dose activity change, negative = inhibition, hits mostly inhibitors; 200 compounds, 70% hits; also: potency is read from the fitted curve at half-maximal effect; nearly all actives have a fitted effect of over 80% in size
MLL CXXC FP-TR = disrupts human MLL CXXC domain binding to DNA, Texas Red; shares compounds with CXXC DNA block; MLL CXXC-DNA binding, Texas Red fluorescence polarization; Potency, µM (top dose mostly 345 µM), inactives show at the top dose activity change, negative = inhibition, hits mostly inhibitors; 200 compounds, 40% hits; AID 624161; also: potency is read from the fitted curve at half-maximal effect; % is scaled to controls: 0 for no effect and ±100 for the full control effect; nearly all actives have a fitted effect of over 75% in size
MLL CXXC HTRF = inhibitors of human MLL CXXC domain-DNA interaction, HTRF format. shares compounds with CXXC DNA block. MLL CXXC-DNA binding, HTRF, biochemical. 210 compounds, 30% hits. Potency, µM (doses to about 172 µM), for inactives: at the highest dose activity change, negative = inhibition, usual class: inhibitors. AID 624162; also: % is scaled to controls: 0 for no effect and ±100 for the full control effect; nearly all actives have a fitted effect of over 80% in size
* hit, by the source's call; i = inactive; ? = inconclusive; . = no result shown; [ ] = remark or other dose. Only a selection was taken, and hits are over-represented in it overall. Unless noted, calls follow the shape of the dose curve; as a rule, active = well fitted curve in the direction sought with a large enough effect; inconclusive = small, poorly fitted or top-dose-only effect, or another doubt; inactive = no such curve, though single readings can be large; an effect the other way counts as inactive or inconclusive.

SMILES	ClpP mod	p53 reactivation	Menin-MLL FL inh	CXXC DNA block	Menin-MLL TR inh	others
CCc1sc(C(C2C(=O)CC(C)(C)CC2=O)C2C(=O)CC(C)(C)CC2=O)cc1[N+](=O)[O-]	.	-11%	-4	?	5%	MLL CXXC FP-Fl=0%;MLL CXXC FP-TR=113µM*;MLL CXXC HTRF=31µM*
CC(C)(C)NC(=O)COC(=O)c1snc(C(=O)NC2CCCCC2)c1N	28µM*	17%	11	14%	-12%
COc1ccc(N2CCN(C(c3ccc(C)cc3)c3nnnn3C(C)(C)C)CC2)cc1 (stereo not given)	-2%	.	.	.	.
COC(=O)c1ccccc1S(=O)(=O)N1CCc2nc(-c3ccccc3)c3c(c2C1)CO[C@@H](C)C3	.	.	6[11.7 µM]	.	1%[11.7 µM]
CCC(C)S(=O)(=O)c1oc(-c2cccs2)nc1S(=O)(=O)c1ccccc1 (stereo not given)	5%	.	.	.	.
CSC1=C(C#N)C(=O)NC(c2ccccc2O)S1 (stereo not given)	-9%	4%	4	13µM*	.	MLL CXXC FP-Fl=80µM*;MLL CXXC FP-TR=44%;MLL CXXC HTRF=?
Cc1oc2c(CN3CCOCC3)c(O)ccc2c(=O)c1-c1ccccc1	28µM*	12%	0	-7%	-13%
O=C(O)CN1C(=O)/C(=C\c2cccc(OCc3ccc(Cl)cc3Cl)c2)SC1=S	.	29%	1	?	54%	MLL CXXC FP-Fl=?;MLL CXXC FP-TR=23%;MLL CXXC HTRF=-103%
C=C(C)Cn1c(CCNC(=O)C(C)C)nc2ccccc21	0%	3%	8	9%	-8%
COc1ccc(C(C[N+](=O)[O-])C2(c3ccc(OC)c(OC)c3)C(=O)c3ccccc3C2=O)cc1 (stereo not given)	2%	-15%	2	?	10%	MLL CXXC FP-Fl=25%;MLL CXXC FP-TR=18%;MLL CXXC HTRF=23%
Cc1c(C(N)=O)nnn1-c1ccc(Br)cc1	1%	.	.	.	.
COC(=O)[C@H](CCSC)NC(=O)c1ccc(NC[C@@H](N)CS)cc1-c1ccccc1	.	.	-6	.	-1%
CCC(=O)N1CCc2cc(Br)cc(S(=O)(=O)CCC(=O)N3CCN(c4ccccc4F)CC3)c21	-1%	.	.	.	.
COc1ccc(NC(=O)CC2NCCNC2=O)c(OC)c1 (stereo not given)	-2%	.	.	.	.
Cc1cc(C)cc(-n2c(SCC(=O)Nc3ccccc3F)nc3c(oc4ccccc43)c2=O)c1	-8%	.	.	.	.
COc1cccc(NC(=O)CN(C)C(C)C(=O)Nc2ccc(C(C)=O)cc2)c1 (stereo not given)	-1%	-1%	-5	10%	12%
COc1ccc2[nH]c(C(=O)O)c(CCNC(C)=O)c2c1	8.9µM*	-3%	4	-11%	9%
COCCNC(=O)c1c[nH]c2ccc(S(=O)(=O)N3CCC4(CC3)OCCO4)cc2c1=O	20µM*	-1%	5	2%	8%
Cc1ccc(CCNc2nc3c(S(=O)(=O)c4ccccc4)nnn3c3ccsc23)cc1	-25%	.	.	.	.
N#Cc1nc(-c2ccc(F)cc2)oc1N1CCN(C(=O)c2ccco2)CC1	3.2µM*	18%	3	?	30%
Nc1nnc(SCC(=O)c2ccccc2)s1	0%	16%	-2	2%	-1%
OC(Cn1cncn1)(c1ccc(F)cc1)c1ccc(Cl)cc1 (stereo not given)	2%	-6%	1	89µM*	-6%	MLL CXXC FP-Fl=?;MLL CXXC FP-TR=-19%;MLL CXXC HTRF=-1%
Cc1cc(=O)oc2cc(OC(C)C(=O)Nc3ccc(C(N)=O)cc3)ccc12 (stereo not given)	4%	-9%	.	.	.
COC(=O)CNC(=O)COC(=O)c1cc(Cl)cc(Cl)c1N	2.8µM*	-6%	1	0%	6%
CC(=O)Oc1ccc2c(c1)Oc1cc(OC(C)=O)ccc1C21OC(=O)c2ccccc21	-1%	-4%	?	?	?	MLL CXXC FP-Fl=0.022µM*;MLL CXXC FP-TR=34%;MLL CXXC HTRF=3%
SMILES	ClpP mod	p53 reactivation	Menin-MLL FL inh	CXXC DNA block	Menin-MLL TR inh	others
COCCn1c(N)c(C(=O)OCc2ccccc2)c2nc3ccccc3nc21	7.9µM*	-5%	3	-3%	?
COc1ccc(NC(=O)c2c(NCc3ccc(C)o3)sc3c2CCCCC3)c(OC)c1	1%	.	.	.	.
CC(C)(C)OC(=O)N1CCC(c2c(C(=O)Nc3ccc4c(c3)OCO4)cnn2-c2ccc(F)cc2F)CC1	-1%	.	.	.	.
Cc1ccc(C)c2c1NC(C(=O)O)C1CC=CC21 (stereo not given)	-18%	.	.	.	.
CCCC(=O)Nc1cc(-c2cn3cccnc3n2)ccc1OC	?	12%	-2	-4%	-3%
COc1ccccc1-c1coc2c(CN3CCN(C)CC3)c(O)ccc2c1=O	7.9µM*	-15%	-1	2%	-4%
CCCCn1cc(S(=O)(=O)c2ccc(Cl)cc2)c(=O)c2cc(F)c(N3CCCC(C)C3)cc21 (stereo not given)	-15%	.	.	.	.
O=C(COC(=O)c1nsc(Cl)c1Cl)NC1CCCCC1	.	-3%	1	-2%	0%
Cc1cc(=O)[nH]c2n[nH]c(-c3ccccc3)c12	25µM*	?	9	6%	-16%
CCOC(=O)c1c(N)c(C#N)c2n1CCCCC2	-2%	-8%	3	0%	-1%
O=C(O)CC(=O)NC12CC3CC(CC(C3)C1)C2	1%	1%	1	-5%	2%
O=c1c2c(nc3cc(-c4ccccc4)[nH]n13)CCS2	10µM*	10%	1	1%	-22%
COc1ccc(NC(=O)NN(C(=O)c2ccccc2)C(C)(C)C)cc1	25µM*	-2%	-1	7%	5%
CCN(CC)CCC[C@H](C)Nc1c2ccc(Cl)cc2nc2ccc(OC)cc12	.	.	?	45µM*	-23%[24.8 µM]	MLL CXXC FP-Fl=50µM*;MLL CXXC FP-TR=?;MLL CXXC HTRF=0%
O=C1C(=Cc2cccs2)C(=O)c2ccccc21	-3%	9%	-4	?	10%	MLL CXXC FP-Fl=22µM*;MLL CXXC FP-TR=?;MLL CXXC HTRF=15%
O=C(OCc1nnc(-c2ccccc2)o1)c1cn(-c2ccccc2)nc1-c1ccccc1	10µM*	15%	4	15%	21%
CCOC(=O)CCNC(C)C1COc2ccccc2O1 (stereo not given)	6.3µM*	3%	-1	22%	8%
C=Cc1c(C)/c2[n-]/c1=C\c1[n-]c(c(CC)c1C)/C=c1\[n-]c3c(c1C)C(=O)C(C(=O)[O-])C=3c1[n-]c(c(C)c1CCC(=O)[O-])\C=2.[Cu].[Na+].[Na+] (stereo not given)	.	.	-27	?	?	MLL CXXC FP-Fl=45µM*;MLL CXXC FP-TR=126µM*;MLL CXXC HTRF=7.7µM*
Cc1ccc(S(=O)C(c2ccccc2)c2ccccc2)cc1 (stereo not given)	1%	.	.	.	.
COc1ccc(NS(=O)(=O)c2ccc(Cl)s2)cn1	2%	4%	?	?	.	MLL CXXC FP-Fl=126µM*;MLL CXXC FP-TR=2%;MLL CXXC HTRF=0%
